Results published in PubChem BioAssay AID1159580 (chemical genetic matrix, 2015).
The campaign covered roughly 5,500 compounds. About 2,000 (36%) were called active. Not shown: some 18% with an inconclusive outcome. No stated cut-off is given here; in the data, active means normalized growth mostly below about 0.91 (no sharp cut-off); inconclusive means no clear call, values can overlap the other calls; inactive means mostly above about 0.92. Some of the results follow.

Assay: chemical genetic growth profiling, strain panel (AID 1159580);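 further: tested at 20 µM; growth read once vehicle control cultures reached saturation at 30 °C; 1 = growth at the plate median or of vehicle wells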
Conditions: S. cerevisiae deletion strains, growth OD

Measured: normalized growth

O=C(O)C1CN(CCCP(=O)(O)O)CCN1 (stereo not given)
inactive: locus YAL040C, strain CLN3, stronger effect = lower value 0.977 | locus YCL061C, strain MRC1 (second series), stronger effect = lower value 0.994 | locus YDR363W, strain ESC2, stronger effect = lower value 0.965 | locus YER002W, strain NOP16, stronger effect = lower value 0.975 | locus YGR078C, strain PAC10, stronger effect = lower value 0.966 | locus YGR229C, strain SMI1, stronger effect = lower value 0.967 | locus YJR075W, strain HOC1, stronger effect = lower value 0.987 | locus YNL128W, strain TEP1, stronger effect = lower value 1.02 | locus YNL175C, strain NOP13, stronger effect = lower value 0.974 | locus YNL197C, strain WHI3, stronger effect = lower value 0.99 | locus YNL224C, strain SQS1, stronger effect = lower value 0.991 | locus YOR083W, strain WHI5 (second series), stronger effect = lower value 1.04 | locus YPL055C, strain LGE1, stronger effect = lower value 0.951 | locus YPL241C, strain CIN2, stronger effect = lower value 0.984

COc1ccc(-c2cc(=O)c3c(O)c(OC)c(OC)c(OC)c3o2)cc1
inactive: locus YAL021C, strain ccr4, stronger effect = lower value 0.987 | locus YAL026C, strain drs2, stronger effect = lower value 0.988 | locus YAL030W, strain snc1, stronger effect = lower value 1 | locus YBL061C, strain skt5, stronger effect = lower value 0.99 | locus YBR009C, strain hhf1, stronger effect = lower value 0.995 | locus YBR023C, strain chs3, stronger effect = lower value 0.993 | locus YBR171W, strain sec66, stronger effect = lower value 0.999 | locus YBR231C, strain swc5, stronger effect = lower value 0.986 | locus YBR279W, strain paf1, stronger effect = lower value 0.999 | locus YCL011C, strain gbp2, stronger effect = lower value 0.987 | locus YCL016C, strain dcc1, stronger effect = lower value 0.968 | locus YCL069W, strain vba3, stronger effect = lower value 0.983 | locus YCR088W, strain abp1, stronger effect = lower value 0.996 | locus YDL005C, strain med2, stronger effect = lower value 0.986 | locus YDL040C, strain nat1, stronger effect = lower value 0.993 | locus YDR001C, strain nth1, stronger effect = lower value 0.992 | locus YDR069C, strain doa4, stronger effect = lower value 0.976 | locus YDR137W, strain rgp1, stronger effect = lower value 1 | locus YDR159W, strain sac3, stronger effect = lower value 1 | locus YDR195W, strain ref2 0.953 | locus YDR297W, strain sur2, stronger effect = lower value 0.987 | locus YDR334W, strain swr1, stronger effect = lower value 0.977 | locus YDR335W, strain msn5, stronger effect = lower value 0.995 | locus YDR392W, strain spt3, stronger effect = lower value 0.991 | locus YEL003W, strain gim4, stronger effect = lower value 0.984 | locus YEL037C, strain rad23, stronger effect = lower value 0.992 | locus YEL061C, strain CIN8 (second series), stronger effect = lower value 0.998 | locus YER015W, strain faa2, stronger effect = lower value 0.989 | locus YER016W, strain bim1, stronger effect = lower value 0.998 | locus YER111C, strain swi4, stronger effect = lower value 0.997 | locus YER155C, strain BEM2 (second series), stronger effect = lower value 0.978 | locus YFR010W, strain ubp6, stronger effect = lower value 1 | locus YGL167C, strain pmr1, stronger effect = lower value 0.995 | locus YGL173C, strain kem1, stronger effect = lower value 1.02 | locus YGL227W, strain vid30, stronger effect = lower value 1 | locus YGL240W, strain doc1, stronger effect = lower value 1 | locus YGL253W, strain hxk2, stronger effect = lower value 1 | locus YHR013C, strain ard1, stronger effect = lower value 0.971 | locus YHR027C, strain rpn1, stronger effect = lower value 0.964 | locus YHR142W, strain chs7, stronger effect = lower value 0.986 | locus YJL092W, strain hpr5, stronger effect = lower value 0.99 | locus YJL095W, strain BCK1 (second series), stronger effect = lower value 1 | locus YJL115W, strain asf1, stronger effect = lower value 0.979 | locus YJL129C, strain trk1, stronger effect = lower value 0.979 | locus YJL154C, strain vps35, stronger effect = lower value 0.988 | locus YJL164C, strain tpk1, stronger effect = lower value 1.01 | locus YJL166W, strain qcr8, stronger effect = lower value 0.998 | locus YJL187C, strain SWE1, stronger effect = lower value 0.995 | locus YKL160W, strain elf1, stronger effect = lower value 0.972 | locus YKR026C, strain gcn3, stronger effect = lower value 1.01 | locus YKR091W, strain srl3, stronger effect = lower value 0.994 | locus YLL001W, strain dnm1, stronger effect = lower value 0.999 | locus YLL026W, stronger effect = lower value 0.983 | locus YLL041C, strain sdh2, stronger effect = lower value 0.982 | locus YLR027C, strain aat2, stronger effect = lower value 0.991 | locus YLR221C, strain rsa3, stronger effect = lower value 0.992 | locus YLR258W, strain gsy2, stronger effect = lower value 0.982 | locus YLR262C, strain YPT6 (second series), stronger effect = lower value 1 | locus YLR320W, strain mms22, stronger effect = lower value 1 | locus YLR342W, strain FKS1, stronger effect = lower value 0.99 | locus YLR357W, strain rsc2, stronger effect = lower value 0.97 | locus YLR370C, strain arc18, stronger effect = lower value 0.983 | locus YLR384C, strain iki3, stronger effect = lower value 0.99 | locus YML120C, strain ndi1, stronger effect = lower value 0.992 | locus YMR058W, strain fet3, stronger effect = lower value 0.976 | locus YMR125W, strain sto1, stronger effect = lower value 0.974 | locus YMR129W, stronger effect = lower value 0.989 | locus YMR205C, strain PFK2, stronger effect = lower value 0.997 | locus YMR231W, strain pep5, stronger effect = lower value 1.01 | locus YNL071W, strain lat1, stronger effect = lower value 1 | locus YNL209W, strain ssb2, stronger effect = lower value 0.984 | locus YNL248C, strain rpa49, stronger effect = lower value 0.969 | locus YNL322C, strain KRE1 (second series), stronger effect = lower value 1.01 | locus YNR049C, strain mso1, stronger effect = lower value 0.984 | locus YOR001W, strain rrp6, stronger effect = lower value 0.998 | locus YOR070C, strain gyp1, stronger effect = lower value 0.99 | locus YOR080W, strain dia2, stronger effect = lower value 0.984 | locus YOR083W, strain WHI5, stronger effect = lower value 0.993 | locus YOR106W, strain vam3, stronger effect = lower value 0.955 | locus YOR265W, strain rbl2, stronger effect = lower value 0.983 | locus YOR270C, strain vph1, stronger effect = lower value 1.01 | locus YOR290C, strain snf2, stronger effect = lower value 0.955 | locus YPL051W, strain arl3, stronger effect = lower value 0.981 | locus YPL078C, strain atp4, stronger effect = lower value 0.991 | locus YPL106C, strain sse1, stronger effect = lower value 0.981 | locus YPL240C, strain hsp82, stronger effect = lower value 0.99
